Source: PubChem
Only some compounds are listed: those with a hit (about 2.6% of all), similar ones and a draw of the others.
hERG WT inh = KCNH2 (human, wildtype) channel inhibition. Q12809. U2OS, BacMam KCNH2, thallium flux FluxOr; stronger effect = lower value. activity change, % at 1.84 µM. 340,000 compounds, 0.37% hits. AID 720551;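 active = maximum activity change below -70%; inconclusive = maximum activity change between -70% and -50%; inactive = maximum activity change above -50%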; also: % is scaled to controls: 0 for no effect and ±100 for the full control effect
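U2OS cells were transduced with wild-type KCNH2 virus (2.03 x 10^8 / mL) for 4 h at room temperature, then cultured overnight at 37 C. Thallium flux was read with FluxOr dye. Rate constants were normalized to DMSO controls.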
TRPV1 potentiator = human TRPV1 potentiation. Q8NER1. potentiation, % at 8.33 µM. TRPV1-expressing cells, Fluo-8 calcium influx, capsaicin EC20 potentiation. AID 540277. 320,000 compounds, 0.02% hits; in the data active = potentiation above about 80%; inconclusive = between about 30% and that limit; also: 0% is about no effect
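TRPV1-expressing cells were cultured overnight at 35.5C and loaded with Fluo-8 calcium dye for 40 to 90 min at room temperature. After a 10 s baseline, compound was added and calcium influx was read kinetically for 3 min (ex 480/em 520 nm).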
p53 reactivation = re-activators of mutant p53; Potency, µM (doses to about 92.2 µM), inactives show top-dose activity change, positive = activation, most hits filed as activators; H1299 p53-A138V BP100-luciferase reporter, luminescence, 24 h; AID 504706; 320,000 compounds, 0.063% hits; active = well fitted activation curve with a large enough effect; inconclusive = small, poorly fitted or top-dose-only effect; inactive = no such curve, though single readings can be large or run the other way; also: potency is read from the fitted curve at half-maximal effect; % of control where 0% means no effect; nearly all actives have a fitted effect of over 45% in size
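p53-null H1299 cells stably carrying temperature-sensitive p53-A138V and a BP100-luciferase reporter were pinned with compounds (4-point, 1:5 series) and held 24 hrs at 37 deg C. Luminescence was read 10 min after detection reagent.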
KCNH2 3.1 inh = blocks the human KCNH2 3.1 channel isoform. AID 720553. 340,000 compounds, 0.95% hits. activity change, % (tested at about 1.8 µM). U2OS KCNH2 3.1, thallium flux FluxOr; stronger effect = lower value;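 active = maximum activity change below -70%; inconclusive = maximum activity change from -70% to -50%; inactive = maximum activity change above -50%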;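 also: thallium influx rate constant from kinetic fluorescence after stimulation buffer; % is scaled to controls: 0 for no effect and ±100 for the full control effect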
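Channel expression came from 3.1 mutant virus (1.77 x 10^8 /mL) applied to suspended U2OS cells for 4 h. Flux was tracked with FluxOr dye plus Red40 quencher, and kinetic rate constants normalized to controls.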
ClpP mod = qHTS Assay for Activators of ClpP; ATP-dependent Clp protease proteolytic subunit (Bacillus subtilis (strain 168)), P80244; purified B. subtilis ClpP, FRET peptide cleavage, 20 min; Potency, µM (doses to about 57.5 µM), inactives show at the highest dose activity change, negative = active; 340,000 compounds, 1.9% hits; active = well fitted falling curve with a large enough effect; inconclusive = small, poorly fitted or top-dose-only effect; inactive = no such curve, though single readings can be large or run the other way; also: potency is read from the fitted curve at half-maximal effect; the source files actives as falling curves though it sought activators and does not explain the sign; nearly all actives have a fitted effect of over 65% in size
Target sequence (P80244 whole entry, looked up): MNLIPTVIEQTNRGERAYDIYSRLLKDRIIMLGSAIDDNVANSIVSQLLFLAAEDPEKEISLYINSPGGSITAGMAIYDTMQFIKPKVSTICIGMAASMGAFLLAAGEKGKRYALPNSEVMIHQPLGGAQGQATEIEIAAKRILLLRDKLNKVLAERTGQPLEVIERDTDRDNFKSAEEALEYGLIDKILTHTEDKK
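Buffer: 100 mM Tris/HCl pH8, 100 mM KCl, 0.05% low protease BSA, 2.5% glycerol, 0.01% Tween-20. ClpP 10 microg/mL final; 20 min RT; delta FRET normalized to ADEP and DMSO controls.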
TRPV1 agonist = activates the human vanilloid receptor TRPV1; Q8NER1; TRPV1-expressing cells, Fluo-8 calcium influx, agonist mode; activation, % at 8.33 µM; 320,000 compounds, 0.19% hits; AID 540275; in the data active = activation above about 80%; inconclusive = between about 30% and that limit; also: 0% is about no effect
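Cells expressing TRPV1 were dye-loaded with Fluo-8 and read kinetically: 10 s baseline, 3 min after compound (agonist portion), then 2 min after EC20 capsaicin (allosteric enhancer portion). Calcium-bound dye fluorescence at 480/520 nm.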
Numbers without * were called inactive; ? = inconclusive; nt = no result given.

SMILES	hERG WT inh	TRPV1 potentiator	p53 reactivation	KCNH2 3.1 inh	ClpP mod	TRPV1 agonist
Nn1c(SCc2cccc(Br)c2)nnc1-c1cccnc1	-1	7	3%	-99*	nt	1
COC(=O)[C@]12CCCCC=C1N(Cc1ccc(Cl)cc1Cl)C(=O)[C@H](CC(=O)NCCc1ccccc1OC)C2	nt	nt	nt	nt	-2%	nt
O=S1(=O)CC(N2CC=CC2)CN1Cc1cn(Cc2ccc(Cl)cc2)nn1 (stereo not drawn)	nt	nt	nt	nt	1%	nt
C/C(=N/Nc1nc(-c2ccccc2)cc(-c2ccccc2)n1)c1ccc(N)cc1	nt	-22	32µM*	nt	nt	25
COc1ccc(NC(=O)Nc2nnc(N3CCCCCC3)s2)c(OC)c1	nt	nt	nt	nt	2%	nt
Cc1cccc(N2CCN(C(=O)N3CCCCC3)CC2)c1C	-3	-2	-6%	-26	nt	82*
COc1cccc(-n2cnc3scc(-c4cccs4)c3c2=O)c1	2	1	-9%	-14	-4%	-4
Cc1ccc(SC[C@H](Cc2ccccc2)N2CC[C@@H](C)CCC2=O)cc1	-1	-23	nt	-126*	1%	?
CC1CCCC(C)N1CCCNC(=O)c1ccc2nc(N3CCCCC3)sc2c1 (stereo not drawn)	-158*	-12	22%	-13	5%	-5
COc1ccc(Nc2nc(N3CCN(S(C)(=O)=O)CC3)nc3ccccc23)c(OC)c1	11	-4	7%	13	nt	2
O=C(Nc1ccc(CN2CCCCC2)cc1)Nc1ccc(Br)cc1Cl	?	2	0%	-110*	nt	-1
CCOC(=O)CSc1nc2ccccc2c(=O)n1Cc1ccco1	3	-12	-2%	0	1%	6
C=CCN(c1ccc(C(=O)Nc2ccc3c(c2)n(C)c(=O)n3C)cc1)S(C)(=O)=O	-284*	2	-3%	4	-1%	1
COc1ccc(NC(=O)CC2C(=O)N(c3ccc(C)cc3)C(=O)N2C2CCCC2)cc1 (stereo not drawn)	nt	nt	nt	nt	-3%	nt
CCOC(=O)C1C(C#N)=C(N)OC(C)=C1c1ccncc1 (stereo not drawn)	-5	5	2%	35	32µM*	-2
CCOC(=O)c1ccc(Nc2ncnc3c2cnn3C)cc1	-22	2	6%	2	-18%	83*
CC(=O)Nc1ccc(SC[C@H](Cc2ccccc2)N2CC[C@@H](C(C)(C)C)CCC2=O)cc1	-13	16	-16%	-97*	0%	?
Cc1ccc(OC(C)C(=O)Nc2cccc(S(=O)(=O)N3CCCCCC3)c2)cc1 (stereo not drawn)	11	nt	nt	-6	0%	nt
O=C(C[n+]1cccc(Br)c1)c1ccc(O)c(O)c1	nt	nt	nt	nt	2%	nt
COCCn1c(=N)c(C(=O)NCCc2ccccc2)cc2c(=O)n3cccc(C)c3nc21	-11	nt	nt	-29	1.4µM*	nt
CCc1ccc(CNC(=O)c2ccc(CSc3nc4ccncc4n3Cc3ccc(OC)cc3)cc2)cc1	nt	nt	nt	nt	-26%	nt
COc1cccc(CNC(=O)Cn2c(C)c3cnn(-c4ccccc4)c(=O)c3c2C)c1	nt	nt	nt	nt	-10%	nt
CCNC(=O)/C(C#N)=C/c1c(N2CCCCCC2)nc2c(C)cccn2c1=O	1	-15	0%	-19	16µM*	24
COCCCNC(=O)C[C@H]1C[C@H](C(=O)N(C(C)C)C(C)C)[C@@]2(C)c3[nH]c4cc(-c5ccco5)ccc4c3CCN2C1=O	1	nt	-7%	-36	3%	nt
FC(F)(F)c1nc2ccccc2n2c(-c3ccc(Cl)cc3)nnc12	-19	-3	1%	5	13µM*	0
SMILES	hERG WT inh	TRPV1 potentiator	p53 reactivation	KCNH2 3.1 inh	ClpP mod	TRPV1 agonist
CC(=O)Nc1cccc(CP(=O)(c2ccccc2)c2ccccc2)c1	14	-5	-3%	-7	32µM*	2
CC1CCN(C(=O)CCCOc2ccc(Cl)cc2)CC1	15	-11	?	-2	3%	80*
Cc1ccccc1CS(=O)(=O)Cc1ccc(C(=O)NCCc2ccccc2)o1	6	-13	7%	-71*	-1%	24
CSc1ccc(CN2CCC(C(=O)NCc3ccc(C)cc3)CC2)cc1	nt	17	4%	-93*	1%	7
CCCc1cc(=O)[nH]c(SCC(=O)c2cc(C)n(C)c2C)n1	6	4	-3%	-6	-3%	2
COc1ccccc1C(NC(=O)CC(C)C)c1c(O)ccc2ccccc12 (stereo not drawn)	-9	5	?	-3	35µM*	3
Cc1[nH]n(-c2ccc([N+](=O)[O-])cc2)c(=O)c1C=NCCN1CCN(C(=O)c2ccc(Br)cc2)CC1	-108*	2	1%	-84*	-2%	-3
COc1ccc([C@H]2[C@@H](C#N)[C@H](C#N)N3CCCN23)cc1	1	11	1%	-98*	-26%	-4
CC[C@@H]1CC=C[C@H]2[C@H]1C(=O)N(Cc1ccccc1)[C@H]2c1ccc(C(F)(F)F)cc1	-4	-19	10%	-77*	-5%	?
O=[N+]([O-])c1ccc(OCC(O)CN(C2CCCCC2)C2CCCCC2)cc1 (stereo not drawn)	-70*	-8	-13%	-106*	-2%	2
Nc1nc2ccccc2n1/N=C/c1ccc(-c2ccccc2)o1	1	-2	?	-87*	10%	26
S=Cc1nc2ccccc2[nH]1	nt	nt	nt	nt	-7%	nt
CSCCC(NC(=O)c1ccc(Cl)c([N+](=O)[O-])c1)C(=O)N1CCN(C/C=C/c2ccccc2)CC1 (stereo not drawn)	-42	-10	-5%	-97*	-4%	16
C=C(C)COc1ccc(-c2nc(N)nc(C)c2-c2ccc(OC)cc2)c(O)c1	-7	14	5%	-7	25µM*	-1
O=C1c2cccc(OCC(=O)N3N=C(c4cccs4)CC3c3ccc(F)cc3)c2CCN1Cc1cccnc1 (stereo not drawn)	-1	-10	-6%	-9	28µM*	0
CCc1ccc(CN2CCC(n3nccc3NC(=O)c3ccc4c(c3)OCO4)CC2)cc1	?	12	26%	-106*	-1%	0
C=CCNc1ncnc2c1ncn2[C@H]1CN(Cc2ccc(F)cc2)C[C@@H](CO)O1	nt	nt	nt	nt	0%	nt
CCc1cc2cc(C)cc(C)c2[nH]c1=S	-1	22	3%	-96*	-7%	4
CCC(=O)NCCNc1nc2cc(C)c(C)cc2cc1C#N	1	-13	-5%	-1	13µM*	26
S=c1[nH]c(-c2ccc(Cl)cc2)cs1	-7	11	18%	-3	nt	-4
COc1ccc(C2Nc3ccccc3C(=O)N2Cc2ccccc2)cc1COc1ccccc1F (stereo not drawn)	nt	nt	nt	nt	5%	nt
COc1ccc(Cl)cc1Cn1c(C)c(C(=O)NCc2cccc([N+](=O)[O-])c2)sc1=O	nt	nt	nt	nt	-1%	nt
Cc1nc(N2CCCC2)c2c(C(=O)N3CCN(c4cccc(C)c4C)CC3)c(C)oc2n1	nt	nt	nt	nt	-1%	nt
